Here are results for 9 compounds from PubChem BioAssay (Tox21).

Records with an inconclusive call do not appear. Activity calls are given as the source filed them. Unless noted, calls come from the whole dose curve.

Assay [1] can be described thus: Nuclear factor erythroid 2-related factor 2/antioxidant responsive element (Nrf2/ARE) small molecule agonists: qHTS cell viability counter screen in human keratinocytes (AID 1919968; active = well fitted curve in the direction sought with a large enough effect in the repeat runs; an effect the other way counts as inactive or inconclusive; note: nearly all actives have a fitted effect of over 55% in size; note: potency is the fitted concentration of half-maximal effect). The method in brief: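 Measured as CellTiter-Fluor fluorescence, this readout tracks cytotoxicity in the same wells as the ARE-luciferase screen. HaCaT reporter cells (1,500/well) received compounds after a 5 h pre-incubation and were exposed for 23 h.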

Assay [2] in a line: Nuclear factor erythroid 2-related factor 2/antioxidant responsive element (Nrf2/ARE) small molecule agonists: luciferase reporter gene qHTS assay in human keratinocytes (AID 1919969). Note: nearly all actives have a fitted effect of over 35% in size. Note: potency is the fitted concentration of half-maximal effect.
Assay [3] has as its target Gonadotropin-releasing hormone receptor (Homo sapiens) (UniProt P30968). Nature of the assay: Human gonadotropin-releasing hormone receptor (GnRHR) small molecule agonists, calcium flux assay in GnRHR-HEK293 cells (AID 1920063). Note: nearly all actives have a fitted effect of over 35% in size. Note: potency is the fitted concentration of half-maximal effect. The method in brief: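 Fluorescence kinetics (480 nm excitation, 540 nm emission; 3 min, 1 s steps) report calcium mobilisation in human GnRHR-HEK293 cells in agonist mode. Dye incubation: 1 h, 37 C.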

Assay [4] addresses KiSS-1 receptor (Homo sapiens) (UniProt Q969F8). Kind of assay: Human kisspeptin (KISS1R) small molecule agonists, calcium flux assay in KISS1R-HEK293 cells (AID 1920064; active = well fitted curve in the direction sought with a large enough effect in the repeat runs; an effect the other way counts as inactive or inconclusive). The procedure, abridged: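 Measures KISS1R agonism through calcium-sensitive dye fluorescence in stably transfected HEK293 cells, read for 3 min after pin-tool compound delivery; 15-point titrations in triplicate.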

Assay [5] in a line: p53 small molecule agonists, cell-based qHTS assay with human liver microsomes: qHTS cell viability counter screen (AID 1963579). Note: nearly all actives have a fitted effect of over 45% in size. The procedure, abridged:
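Cytotoxicity counter screen: p53RE-bla, 4,000 cells/well; 5 h settle, 37 C/5% CO2; cpd + HLM 0.5 mg/mL + NADPH 0.5 mg/mL (final); 16 h, 37 C; CellTiter-Glo, 30 min RT, luminescence.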

A short description of assay [6]: p53 small molecule agonists, cell-based qHTS assay with rat liver microsomes: qHTS cell viability counter screen (AID 1963580). Note: nearly all actives have a fitted effect of over 45% in size. Note: potency is the fitted concentration of half-maximal effect. The method in brief:
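HCT-116 p53RE-bla, 4,000 cells/well, 5 h pre-incubation; cpd + rat liver microsomes 0.5 mg/mL + NADPH 0.5 mg/mL (final); 16 h, 37 C; CellTiter-Glo, 30 min RT; luminescence.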

The nature of assay [7]: p53 small molecule agonists, cell-based qHTS assay: qHTS cell viability counter screen (AID 1963581). Note: nearly all actives have a fitted effect of over 45% in size. Note: potency is the fitted concentration of half-maximal effect. The procedure, abridged:
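In the same plates used for the p53 bla reporter, HCT-116 cells given compounds for 16 h at 37 C received CellTiter-Glo; luminescence was recorded 30 min later at room temperature.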

Assay [8] deals with 5-hydroxytryptamine receptor 2A (Homo sapiens) (UniProt P28223). Nature of the assay: 5-hydroxytryptamine receptor 2A (HTR2A) small molecule antagonists, cell-based qHTS assay (AID 1963586). Note: nearly all actives have a fitted effect of over 45% in size. Note: potency is the fitted concentration of half-maximal effect. The method in brief:
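Antagonist-mode intracellular calcium assay: DOI (4 nM) added after 5 min compound pre-incubation at room temperature to dye-loaded HTR2A-CHO cells. Fluorescence followed for 3 min, sampled every second.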

For assay [9] the target is unchanged. Nature of the assay: 5-hydroxytryptamine receptor 2A (HTR2A) small molecule agonists, cell-based qHTS assay (AID 1963587). Note: nearly all actives have a fitted effect of over 30% in size. Note: potency is the fitted concentration of half-maximal effect. The method in brief:
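Kinetic calcium-flux fluorescence (2 min, 1 sec intervals) after compound addition in agonist mode. HTR2A-CHO cells were cultured 18 h, then dye-loaded 1 h at 37 C.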

Assay [10] in a line: cAMP Responsive Elements (CRE) small molecule agonists, cell-based qHTS assay (AID 1963590). The procedure, abridged:
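Cell line: CRE-bla HEK 293T; medium DMEM/10% dialyzed FBS/0.1 mM NEAA/1 mM pyruvate/25 mM HEPES; 3 h compound exposure; beta-lactamase FRET readout after 2 h substrate loading at RT.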

Assay [11] in a line: cAMP Responsive Elements (CRE) small molecule antagonists, cell-based qHTS assay (AID 1963591; active = well fitted inhibition curve with a large enough effect in the signal ratio in the repeat runs, not every such curve was filed as active; the % refers to the signal ratio). The procedure, abridged:
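Inhibition of NKH477-driven (0.25 uM final) CRE-beta-lactamase signal in HEK293T cells, 3 h compound exposure at 37 °C, detected by FRET substrate fluorescence.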

For assay [12], the target named is Beta-2 adrenergic receptor (Homo sapiens) (UniProt P07550). Kind of assay: Adrenergic beta2 receptor (ADRB2) small molecule antagonists, cell-based qHTS assay (AID 1963592). Note: series mostly up to about 92 µM; nearly all actives have a fitted effect of over 50% in size. The procedure, abridged: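 Cells (CHO, stable ADRB2 overexpression) incubated 18-20hr at 37C; compounds added from DMSO; agonist mix (1nM isoproterenol, 100uM IBMX, 25uM Ro-20-1724) added; 0.5hr RT; d2-cAMP and anti-cAMP-cryptate added; 1hr RT; 665/615 nm read.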

Assay [13] concerns the target D(2) dopamine receptor (Homo sapiens) (UniProt P14416). Kind of assay: Dopamine D2 receptor (DRD2) small molecule agonists, cell-based qHTS assay (AID 1963594). Note: nearly all actives have a fitted effect of over 35% in size. The method in brief:
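cAMP accumulation in DRD2-HEK293 cells measured by HTRF after 1 h detection; compounds added 10 min before NKH477 (200nM […]) forskolin-analogue stimulation, 30 min at room temperature, with Ro20-1724 present at 0.1 mM final.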

For assay [14] the target is unchanged. Nature of the assay: Dopamine D2 receptor (DRD2) small molecule antagonists, cell-based qHTS assay (AID 1963595; active = well fitted inhibition curve with a large enough effect in the signal ratio in the repeat runs, with a control signal flat; the % refers to the signal ratio; note: potency is the fitted concentration of half-maximal effect). The procedure, abridged:
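Readout: HTRF cAMP, cAMP-d2 competing with cellular cAMP for anti-cAMP cryptate, read after 1 h. Cells: DRD2-HEK293. Conditions: 0.1 mM Ro20-1724, 12 nM quinpirole, 200 nM NKH477, 30 min RT.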

For assay [15], the target named is Muscarinic acetylcholine receptor M1 (Homo sapiens) (UniProt P11229). Nature of the assay: Cholinergic receptor muscarinic 1 (CHRM1) small molecule antagonists, cell-based qHTS assay (AID 1963588). Note: nearly all actives have a fitted effect of over 40% in size. The method in brief: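 CHRM1-CHO calcium-flux assay, antagonist mode. Cells were seeded 18 h, dye-loaded 1 h at 37 C and given compound for 5 min at RT, then acetylcholine was added at 50nM. FDSS fluorescence was read 3 min; 15 concentrations, three runs.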

The target is the same in assay [16]. Kind of assay: Cholinergic receptor muscarinic 1 (CHRM1) small molecule agonists, cell-based qHTS assay (AID 1963589). Note: nearly all actives have a fitted effect of over 35% in size. The procedure, abridged:
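Each compound was tested at 15 concentrations across three independent runs on dye-loaded CHO cells stably expressing human CHRM1, reading intracellular calcium fluorescence kinetically at 1 sec intervals.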

Assay [17] in a line: G protein-coupled receptor (GPCR) small molecule agonists, calcium flux assay: HEK293 wild type cell line counter screen (AID 1920065). The method in brief: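 Readout: fluorescence at 480 nm excitation/540 nm emission, sampled at 1 s intervals for 3 min. Cells had been cultured 18 h, then dye-loaded 1 h at 37 C before compound or ATP addition.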
The nature of assay [18]: p53 small molecule agonists, cell-based qHTS assay with human liver microsomes (AID 1963577). The method in brief:
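Fluorescence of the beta-lactamase reporter in p53RE-bla cells, detected with LiveBLAzer substrate (2 h, room temperature, dark), served as the read-out after 16 h compound exposure at 37 C with human liver microsomes and NADPH, each 0.5 mg/mL final.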

Assay [19] is described as follows: p53 small molecule agonists, cell-based qHTS assay with rat liver microsomes (AID 1963578). The procedure, abridged:
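Cells carrying a p53 response element–beta-lactamase reporter were plated and rested 5 h, then dosed with compound in DMSO plus rat liver microsomes and NADPH, each at 0.5 mg/mL final. After 16 h at 37 C, LiveBLAzer substrate was added for 2 h.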

The nature of assay [20]: p53 small molecule agonists, cell-based qHTS assay (AID 1963582; active = well fitted activation curve with a large enough effect in the signal ratio in the repeat runs, not every such curve was filed as active; the % refers to the signal ratio). The method in brief: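 Compounds are pin-transferred in DMSO onto p53RE-bla cells and incubated 16 h at 37 C. The B/G FRET beta-lactamase substrate is then applied for 2 h at RT and fluorescence recorded.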

Sequence of KiSS-1 receptor (Homo sapiens) (Q969F8 whole entry, looked up): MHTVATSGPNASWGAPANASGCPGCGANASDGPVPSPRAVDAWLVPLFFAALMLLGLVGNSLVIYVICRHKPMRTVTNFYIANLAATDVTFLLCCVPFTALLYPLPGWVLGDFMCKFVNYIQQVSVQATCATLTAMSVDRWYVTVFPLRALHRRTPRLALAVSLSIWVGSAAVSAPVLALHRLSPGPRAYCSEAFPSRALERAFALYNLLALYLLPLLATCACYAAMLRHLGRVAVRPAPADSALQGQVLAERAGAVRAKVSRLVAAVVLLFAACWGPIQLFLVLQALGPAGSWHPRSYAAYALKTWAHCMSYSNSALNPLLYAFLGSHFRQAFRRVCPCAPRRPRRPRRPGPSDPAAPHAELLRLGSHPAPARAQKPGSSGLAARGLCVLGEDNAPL
Sequence of Gonadotropin-releasing hormone receptor (Homo sapiens) (P30968 whole entry, looked up): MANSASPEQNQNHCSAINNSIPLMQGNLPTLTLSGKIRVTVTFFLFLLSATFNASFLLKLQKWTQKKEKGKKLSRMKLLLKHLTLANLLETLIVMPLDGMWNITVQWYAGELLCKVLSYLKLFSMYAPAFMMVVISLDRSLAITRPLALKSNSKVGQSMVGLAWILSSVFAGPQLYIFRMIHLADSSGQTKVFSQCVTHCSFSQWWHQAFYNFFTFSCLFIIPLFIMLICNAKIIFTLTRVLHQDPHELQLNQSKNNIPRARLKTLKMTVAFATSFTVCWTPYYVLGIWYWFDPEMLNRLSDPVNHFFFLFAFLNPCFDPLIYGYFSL
Sequence of Muscarinic acetylcholine receptor M1 (Homo sapiens) (P11229 whole entry, looked up): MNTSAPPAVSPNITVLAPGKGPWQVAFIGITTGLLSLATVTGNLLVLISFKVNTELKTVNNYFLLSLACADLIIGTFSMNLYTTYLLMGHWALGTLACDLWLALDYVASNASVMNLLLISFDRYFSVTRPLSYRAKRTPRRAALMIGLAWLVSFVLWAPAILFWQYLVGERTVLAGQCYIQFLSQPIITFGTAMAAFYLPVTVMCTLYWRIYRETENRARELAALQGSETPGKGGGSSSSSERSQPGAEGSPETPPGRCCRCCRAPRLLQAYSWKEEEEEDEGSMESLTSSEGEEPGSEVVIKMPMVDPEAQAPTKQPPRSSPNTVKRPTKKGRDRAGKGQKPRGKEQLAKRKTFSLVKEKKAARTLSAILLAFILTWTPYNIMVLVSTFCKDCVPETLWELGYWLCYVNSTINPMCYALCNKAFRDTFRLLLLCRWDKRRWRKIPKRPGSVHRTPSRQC
Sequence of 5-hydroxytryptamine receptor 2A (Homo sapiens) (P28223 whole entry, looked up): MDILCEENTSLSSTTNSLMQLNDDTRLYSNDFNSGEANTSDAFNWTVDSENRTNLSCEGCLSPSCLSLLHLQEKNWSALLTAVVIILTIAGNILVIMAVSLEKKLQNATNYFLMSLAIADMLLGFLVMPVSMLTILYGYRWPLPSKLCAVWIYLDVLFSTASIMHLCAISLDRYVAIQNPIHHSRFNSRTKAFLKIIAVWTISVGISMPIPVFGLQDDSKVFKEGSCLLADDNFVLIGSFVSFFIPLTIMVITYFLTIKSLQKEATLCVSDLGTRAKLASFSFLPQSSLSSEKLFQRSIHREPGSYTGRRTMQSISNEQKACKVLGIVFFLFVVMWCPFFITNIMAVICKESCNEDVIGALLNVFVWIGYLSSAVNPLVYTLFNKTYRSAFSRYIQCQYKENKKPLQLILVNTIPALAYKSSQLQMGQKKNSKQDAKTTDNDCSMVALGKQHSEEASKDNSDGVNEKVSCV
Sequence of Beta-2 adrenergic receptor (Homo sapiens) (P07550 whole entry, looked up): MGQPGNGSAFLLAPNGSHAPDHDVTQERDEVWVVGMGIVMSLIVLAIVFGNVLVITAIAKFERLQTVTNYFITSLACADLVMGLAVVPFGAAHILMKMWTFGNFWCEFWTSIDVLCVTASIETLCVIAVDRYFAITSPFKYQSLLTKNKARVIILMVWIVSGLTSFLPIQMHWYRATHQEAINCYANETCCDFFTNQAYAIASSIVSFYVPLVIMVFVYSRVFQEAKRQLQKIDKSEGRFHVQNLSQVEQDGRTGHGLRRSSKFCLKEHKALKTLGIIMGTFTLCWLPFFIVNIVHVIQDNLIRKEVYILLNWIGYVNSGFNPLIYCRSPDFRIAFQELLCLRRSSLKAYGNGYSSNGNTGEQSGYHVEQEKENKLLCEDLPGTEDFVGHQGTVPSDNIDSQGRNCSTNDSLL
Sequence of D(2) dopamine receptor (Homo sapiens) (P14416 whole entry, looked up): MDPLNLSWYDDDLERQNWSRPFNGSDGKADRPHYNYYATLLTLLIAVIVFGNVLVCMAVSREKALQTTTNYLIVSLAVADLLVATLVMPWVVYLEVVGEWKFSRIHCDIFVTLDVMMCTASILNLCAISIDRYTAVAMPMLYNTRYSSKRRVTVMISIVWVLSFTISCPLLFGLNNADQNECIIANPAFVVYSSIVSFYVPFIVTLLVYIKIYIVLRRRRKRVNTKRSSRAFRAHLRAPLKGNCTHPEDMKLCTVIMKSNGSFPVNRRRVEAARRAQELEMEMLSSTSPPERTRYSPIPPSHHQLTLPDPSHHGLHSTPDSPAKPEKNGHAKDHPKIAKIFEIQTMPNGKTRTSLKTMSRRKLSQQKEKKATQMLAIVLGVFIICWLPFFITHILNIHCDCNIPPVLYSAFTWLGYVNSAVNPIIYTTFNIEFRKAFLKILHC

`COC(=O)C1=CCCN(C)C1`: the Potency entry in assay [1], in assay [2], in [4], in assay [5], in assay [6] and in assay [7] was “inactive” each time. In addition, the Potency result in assay [8], in assay [9], in assay [10], in [11], in assay [12] and in [13] was “inactive” each time. In [14], the Potency entry is “inactive”. Moreover, the Potency in [3] is 1.07 µM (active).
Regarding `c1ccc2nc(N3CCNCC3)ccc2c1`, the Potency entry in assay [1], in [2], in assay [3], in assay [4], in assay [5] and in [6] was “inactive” throughout. Also, the Potency entry in assay [15], in assay [10], in [11], in assay [12] and in assay [14] was “inactive” each time. Besides, the Potency in [8] is 0.0033 µM (active); in assay [9] it was 0.0048 µM (active).
Consider `CC(C)(C)c1cc([N+](=O)[O-])cc([N+](=O)[O-])c1O`, for which the Potency in [1] is 13.6 µM (active); in assay [2] it was 30.5 µM (active); in [3], 38.8 µM (active). The Potency entry in [4], in assay [5], in assay [6], in assay [8], in assay [15] and in assay [16] was “inactive” each time. The Potency result in assay [12], in assay [13] and in [14] was “inactive” each time.
Consider `CC(=O)Nc1cc([As](=O)(O)O)ccc1O`, for which the Potency result in assay [1], in assay [2], in assay [3], in assay [17], in assay [18] and in assay [19] was “inactive” throughout. The Potency result in assay [5], in [6], in assay [7], in assay [20], in assay [9] and in [15] was “inactive” throughout. The Potency entry in assay [16], in assay [10], in [11], in assay [12] and in assay [14] was “inactive” throughout.
For `COc1cc(OC)nc(NC(=O)NS(=O)(=O)c2ncccc2OCC(F)(F)F)n1`, the Potency result in assay [1], in [2], in assay [3], in assay [17], in assay [19] and in assay [5] was “inactive” in each case. In addition, the Potency result in assay [6], in assay [7], in assay [20], in assay [9], in assay [15] and in assay [16] was “inactive” in each case. The Potency result in assay [10], in assay [11], in assay [12], in [13] and in assay [14] was “inactive” throughout.
For the compound `CCCCCCCCCCCCCC[P+](CCCCCC)(CCCCCC)CCCCCC` (tested in a mixture with another compound), the Potency in [1] is 6.86 µM (active); in [6], 16.2 µM (active); in [7] it was 14.5 µM (active); in [14], 54.5 µM (active). Also, the Potency entry in assay [2], in assay [3], in assay [17], in assay [18], in assay [19] and in [8] was “inactive” each time. The Potency result in [9], in [15], in [16], in [12] and in assay [13] was “inactive” each time.
On to `Cc1c(Cl)c(=O)oc2cc(OP(=O)(OCCCl)OCCCl)ccc12`, for which the Potency entry in assay [1], in assay [2], in assay [3], in assay [17], in [5] and in [6] was “inactive” in each case. The Potency result in assay [7], in assay [20], in [8], in [9], in [15] and in [16] was “inactive” each time. Moreover, the Potency result in assay [12] and in assay [14] was “inactive” in each case.
For the compound `CC[C@H]1C[C@H]2[C@@H]3CCC4=CC(=O)CC[C@@H]4[C@H]3CC[C@]2(C)[C@H]1O`, the Potency entry in [1], in assay [3], in [17], in assay [19], in [6] and in assay [7] was “inactive” throughout. Also, the Potency entry in assay [15], in assay [16], in assay [12], in [13] and in assay [14] was “inactive” throughout. Besides, the Potency in [2] was 11.9 µM (active).
As for `C[C@@H](Oc1ccc(Cl)cc1Cl)C(=O)O`, the Potency entry in [1], in [2], in [3], in [17], in [19] and in assay [5] was “inactive” throughout. Further, the Potency result in [6], in [7], in assay [8], in [9], in assay [15] and in [16] was “inactive” each time. Also, the Potency entry in assay [13] and in [14] was “inactive” throughout.
